Measured values taken from the supplement of paper PMC12494721.
Where a name gives a salt, the structure may show the parent alone.

Experiments:
Details in all cases: incubation time: 27 h, anaerobic, 37 °C;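 for the amine columns active = adjusted P below 0.05 in both replicates with a change the same way and a mean fold change under 0.8 or over 1.25; inactive = the rest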
[1] = tested on: Clostridium sporogenes DSM 1664; test: growth (OD595) fold change vs plate DMSO controls (fold change (ratio)); higher = more growth
In short: (§1)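 The reported measure is growth: the fold change against the median of DMSO controls on the plate. Absorbance at 595 nm from anaerobic 96-well mGAM cultures grown for 27 h at 37 °C was blank-subtracted, corrected for background with 20 µM compound solutions in water, and converted to OD with a calibration factor of 5. Fold changes above 1.5 appear as NA, and values are the mean of 2 biological replicates.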

Escherichia coli IAI1 [2] = test: as above
In short: as §1

[3] = tested on: Klebsiella aerogenes DSM 30053; test: as above
In short: as §1

[4] = tested on: Ruminococcus gnavus DSM 108212; test: as above
In short: as §1

[5] = tested on: Klebsiella aerogenes DSM 30053; test: fold change of Histamine concentration vs plate DMSO controls (fold change (ratio)); higher = more amine produced, active = hit call of the paper (significant change in both replicates, either direction)
In short: (§2)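 Anaerobic mGAM cultures of four gut bacterial strains were grown at 37 °C for 27 h in 80 µL wells, starting at OD 0.1 before 1:1 dilution. Compounds were at 20 µM final (sweeteners 50 µM). Whole cultures were extracted with cold acetonitrile/methanol containing 0.1% formic acid and centrifuged. Amines were quantified by LC–triple-quadrupole MS (dynamic MRM) against external calibration curves and drift-corrected within batch. Each value is the fold change versus plate DMSO controls, averaged over 2 biological replicates.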

[6] = tested on: Clostridium sporogenes DSM 1664; test: fold change of Tryptamine concentration vs plate DMSO controls (fold change (ratio)); higher = more amine produced, active = hit call of the paper (significant change in both replicates, either direction)
In short: as §2

[7] = tested on: Ruminococcus gnavus DSM 108212; test: as above
In short: as §2

Escherichia coli IAI1 [8] = test: fold change of Putrescine concentration vs plate DMSO controls (fold change (ratio)); higher = more amine produced, active = hit call of the paper (significant change in both replicates, either direction)
In short: as §2

[9] = tested on: Klebsiella aerogenes DSM 30053; test: as above
In short: as §2

Escherichia coli IAI1 [10] = test: fold change of Cadaverine concentration vs plate DMSO controls (fold change (ratio)); higher = more amine produced, active = hit call of the paper (significant change in both replicates, either direction)
In short: as §2

[11] = tested on: Klebsiella aerogenes DSM 30053; test: as above
In short: as §2

[12] = tested on: Ruminococcus gnavus DSM 108212; test: fold change of 2-Phenylethylamine concentration vs plate DMSO controls (fold change (ratio)); higher = more amine produced, active = hit call of the paper (significant change in both replicates, either direction)
In short: as §2

Row | SMILES | growth [1] | growth (Escherichia coli IAI1 [2]) | growth [3] | growth [4] | fold change of Histamine concentration [5] | fold change of Tryptamine concentration [6] | fold change of Tryptamine concentration [7] | fold change of Putrescine concentration (Escherichia coli IAI1 [8]) | fold change of Putrescine concentration [9] | fold change of Cadaverine concentration (Escherichia coli IAI1 [10]) | fold change of Cadaverine concentration [11] | fold change of 2-Phenylethylamine concentration [12]
1 | COc1ccc(-c2cc(=S)ss2)cc1 [Anethole-trithione] (20 µM) | 0.802 | 1.01 | 0.968 | 1.04 | 1.04 (inactive) | 1.18 (inactive) | 1.07 (inactive) | 1.01 (inactive) | 0.972 (inactive) | 1.01 (inactive) | 0.986 (inactive) | 1.07 (inactive)
2 | Cc1cccc(C)c1NC(=O)C(C)N (stereo not drawn) [Tocainide hydrochloride] (20 µM) | 0.909 | 1.02 | 0.994 | 1.06 | 1.06 (inactive) | 1.01 (inactive) | 1.02 (inactive) | 1.03 (inactive) | 1 (inactive) | 0.983 (inactive) | 0.976 (inactive) | 1.05 (inactive)
3 | CN(C/C=C/c1ccccc1)Cc1cccc2ccccc12 [Naftifine hydrochloride] (20 µM) | 1.08 | 1.21 | 0.994 | 0.89 | 0.999 (inactive) | 0.99 (inactive) | 0.941 (inactive) | 1.08 (inactive) | 0.996 (inactive) | 1.34 (active) | 0.99 (inactive) | 1.01 (inactive)
4 | CCc1oc2ccccc2c1C(=O)c1ccc(O)cc1 [Benzarone] (20 µM) | 1 | 1.1 | 1.09 | 1.11 | 0.967 (inactive) | 0.933 (inactive) | 0.934 (inactive) | 1.06 (inactive) | 1 (inactive) | 1.01 (inactive) | 1.02 (inactive) | 0.956 (inactive)
5 | CN(C)CCCOc1nn(Cc2ccccc2)c2ccccc12 [Benzydamine hydrochloride] (20 µM) | 1.1 | 0.95 | 0.978 | 1.04 | 1.05 (inactive) | 0.95 (inactive) | 0.986 (inactive) | 0.983 (inactive) | 1.03 (inactive) | 0.967 (inactive) | 1.01 (inactive) | 0.92 (inactive)
6 | C/C(=C(\CCOP(=O)(O)O)SC(=O)c1ccccc1)N(C=O)Cc1cnc(C)nc1N [Benfotiamine] (20 µM) | 0.989 | 0.98 | 1.03 | 1.05 | 0.984 (inactive) | 1.01 (inactive) | 0.96 (inactive) | 0.942 (inactive) | 1 (inactive) | 1.04 (inactive) | 1 (inactive) | 0.959 (inactive)
7 | COC(=O)[C@H]1[C@H]2C[C@@H]3c4[nH]c5cc(OC)ccc5c4CCN3C[C@H]2C[C@@H](OC(=O)c2cc(OC)c(OC)c(OC)c2)[C@@H]1OC [Reserpine] (20 µM) | 1.21 | 0.987 | 1.02 | 1.01 | 0.943 (inactive) | 1.07 (inactive) | 1.04 (inactive) | 0.935 (inactive) | 0.983 (inactive) | 0.966 (inactive) | 1.01 (inactive) | 1.07 (inactive)
8 | C[C@]12C=CC(=O)C=C1CC[C@@H]1[C@@H]2[C@@H](O)C[C@@]2(C)[C@H]1CC[C@]2(O)C(=O)CO [Prednisolone] (20 µM) | 0.973 | 0.997 | 1 | 0.987 | 1.02 (inactive) | 1.03 (inactive) | 0.942 (inactive) | 0.997 (inactive) | 1 (inactive) | 0.997 (inactive) | 1 (inactive) | 0.815 (inactive)
9 | CCCCCCOc1ccccc1C(N)=O [Exalamide] (20 µM) | 1.34 | 0.997 | 1.03 | 1.23 | 0.934 (inactive) | 0.949 (inactive) | 0.95 (inactive) | 0.952 (inactive) | 1.01 (inactive) | 1.03 (inactive) | 0.997 (inactive) | 0.936 (inactive)
10 | CCCN1CCCC[C@H]1C(=O)Nc1c(C)cccc1C [Ropivacaine hydrochloride] (20 µM) | 1.02 | 0.971 | 0.964 | 0.779 | 1.13 (inactive) | 1.13 (inactive) | 1.02 (inactive) | 0.946 (inactive) | 1.04 (inactive) | 1.03 (inactive) | 0.961 (inactive) | 1.01 (inactive)
11 | Cn1cnc([N+](=O)[O-])c1Sc1ncnc2[nH]cnc12 [Azathioprine] (20 µM) | 1.11 | 1.03 | 0.993 | 1.49 | 0.991 (inactive) | 1.04 (inactive) | 0.965 (inactive) | 0.977 (inactive) | 0.99 (inactive) | 0.974 (inactive) | 0.992 (inactive) | 0.984 (inactive)
12 | COc1cccc(N(C)C(=S)Oc2ccc3c(c2)CCCC3)n1 [Liranaftate] (20 µM) | 1.1 | 0.972 | 0.969 | 0.941 | 1 (inactive) | 0.974 (inactive) | 1.31 (active) | 0.998 (inactive) | 1.06 (inactive) | 1.01 (inactive) | 1.07 (inactive) | 1.69 (active)
13 | CCOC(=O)/C=C(C)/C=C/C=C(C)/C=C/c1c(C)cc(OC)c(C)c1C [Etretinate] (20 µM) | 1.04 | 0.971 | 0.965 | 0.927 | 1.09 (inactive) | 1.02 (inactive) | 1.03 (inactive) | 0.998 (inactive) | 1.02 (inactive) | 1 (inactive) | 0.983 (inactive) | 1.04 (inactive)
14 | C=C1C[C@@]23CC[C@H]4[C@@](C)(CCC[C@@]4(C)C(=O)O[C@@H]4O[C@H](CO)[C@@H](O)[C@H](O)[C@H]4O)[C@@H]2CC[C@]1(O[C@@H]1O[C@H](CO)[C@@H](O)[C@H](O)[C@H]1O[C@@H]1O[C@H](CO)[C@@H](O)[C@H](O)[C@H]1O)C3 [Stevioside] (50 µM) | 0.957 | 1 | 0.995 | 0.976 | 0.984 (inactive) | 0.986 (inactive) | 0.947 (inactive) | 0.989 (inactive) | 0.863 (inactive) | 1.04 (inactive) | 1.1 (inactive) | 0.971 (inactive)
15 | CCN(CC)CCNC(=O)c1cc(Cl)c(N)cc1OC [Metoclopramide monohydrochloride] (20 µM) | 1.08 | 1.01 | 1 | 1.13 | 1.03 (inactive) | 0.988 (inactive) | 1.02 (inactive) | 0.875 (inactive) | 1.03 (inactive) | 0.826 (inactive) | 0.998 (inactive) | 1 (inactive)
16 | Cc1ncc([N+](=O)[O-])n1C [Dimetridazole] (20 µM) | 0.0144 | 1.02 | 0.995 | 0.811 | 0.868 (inactive) | 0.0153 (active) | 0.218 (active) | 1.05 (inactive) | 1.01 (inactive) | 1.07 (inactive) | 1.01 (inactive) | 0.218 (active)
17 | COc1c(Cl)ccc(Cl)c1C(=O)O (20 µM) | 1.05 | 1.02 | 1.03 | 1.19 | 0.99 (inactive) | 0.999 (inactive) | 0.997 (inactive) | 1.01 (inactive) | 1.01 (inactive) | 1.03 (inactive) | 1.01 (inactive) | 0.995 (inactive)
18 | COc1cc(NS(=O)(=O)c2ccc(N)cc2)ncn1 [Sulfamonomethoxine] (20 µM) | 1.06 | 0.996 | 0.978 | 1.09 | 1.11 (inactive) | 0.982 (inactive) | 0.944 (inactive) | 0.911 (inactive) | 1.02 (inactive) | 1.03 (inactive) | 0.991 (inactive) | 0.915 (inactive)
19 | CC[N+](C)(C)Cc1ccccc1Br [Bretylium tosylate] (20 µM) | 1.03 | 1.02 | 1.06 | 0.996 | 0.853 (inactive) | 0.973 (inactive) | 1.03 (inactive) | 1 (inactive) | 0.998 (inactive) | 0.937 (inactive) | 1.02 (inactive) | 1.05 (inactive)
20 | Cc1ccc(-c2cc(C(F)(F)F)nn2-c2ccc(S(N)(=O)=O)cc2)cc1 [Celecoxib] (20 µM) | 0.912 | 1.03 | 1 | 1.11 | 1.09 (inactive) | 0.967 (inactive) | 0.927 (inactive) | 1.03 (inactive) | 0.991 (inactive) | 1.06 (inactive) | 0.99 (inactive) | 0.87 (inactive)
21 | CCCCOC(=O)c1ccccc1Nc1cccc(C(F)(F)F)c1 [Ufenamate] (20 µM) | 0.986 | 1.07 | 1.07 | 0.991 | 0.944 (inactive) | 1.03 (inactive) | 1.11 (inactive) | 1.06 (inactive) | 0.979 (inactive) | 1.03 (inactive) | 1.02 (inactive) | 1.14 (inactive)
22 | CCOc1ccccc1OC(c1ccccc1)C1CNCCO1 (stereo not drawn) [Reboxetine mesylate] (20 µM) | 1.03 | 1.16 | 1.07 | 1.08 | 1.01 (inactive) | 0.997 (inactive) | 1.04 (inactive) | 1.03 (inactive) | 1.01 (inactive) | 0.926 (inactive) | 1 (inactive) | 1.03 (inactive)
23 | COCC(=O)Nc1c(I)c(C(=O)NCC(O)CO)c(I)c(C(=O)N(C)CC(O)CO)c1I (stereo not drawn) [Iopromide] (20 µM) | 1.27 | 1.02 | 1.06 | 1.02 | 1.01 (inactive) | 1.01 (inactive) | 1.11 (inactive) | 1.09 (inactive) | 0.975 (inactive) | 0.989 (inactive) | 1.02 (inactive) | 1.15 (inactive)
24 | O=P(O)(O)C(O)(Cn1ccnc1)P(=O)(O)O [Zoledronic acid hydrate] (20 µM) | 1.08 | 0.974 | 0.978 | 1 | 1.08 (inactive) | 0.973 (inactive) | 0.629 (inactive) | 0.987 (inactive) | 1.02 (inactive) | 1.05 (inactive) | 1 (inactive) | 0.627 (inactive)
